The values that follow come from ChEMBL document CHEMBL1157539, “Thousands of chemical starting points for antimalarial lead identification” (Nature, 2010).

Format in all cases: functional
The test system of experiment [1] is Plasmodium falciparum. Description: GSK_TCMDC: Inhibition of Plasmodium falciparum 3D7 in whole red blood cells, using parasite LDH activity as an index of growth. Test compounds present at 2uM.
Experiment [2] deals with Plasmodium falciparum. Description: GSK_TCMDC: Inhibition of Plasmodium falciparum Dd2 in whole red blood cells, using parasite LDH activity as an index of growth. Test compounds present at 2uM.
The test system of another experiment is HepG2. Description: GSK_TCMDC: Percent inhibition of human HepG2 cell line. Test compounds present at 10uM.

The structures appear in SMILES notation.

In the case of `Cc1cc(N[C@@H](Cc2ccccc2)C(=O)NCc2cccs2)nc(NCCc2ccc(F)cc2)n1.O=C(O)C(F)(F)F`, the results for the Inhibition in the experiment on Plasmodium falciparum [1], in the experiment on Plasmodium falciparum [2] and in the experiment on HepG2 were 100%, 83% and 3%, respectively.

As for `CN(C)Cc1ccc2cc(NC(=O)c3ccc(-c4ccc(Cl)cc4)cc3)ccc2n1.O=C(O)C(F)(F)F`, the Inhibition in the experiment with Plasmodium falciparum [1] was 86%; in the experiment with Plasmodium falciparum [2] it was 30%; in the experiment on HepG2 it was 60%.

Regarding `Cl.NC1CCN(Cc2cccc(-c3ccc(-c4nc5cc(C(F)(F)F)ccc5[nH]4)cc3)c2)C1` (stereo not given), the Inhibition amounted to 99% with Plasmodium falciparum [1], 97% in the experiment with Plasmodium falciparum [2] and 21% with HepG2.

For `COc1ccc(CN2CCC2=O)c(OC)c1`, the Inhibition stood at 98% in the experiment on Plasmodium falciparum [1], 96% with Plasmodium falciparum [2] and 0% in the experiment on HepG2.

Consider `Cc1cc(NCCC(=O)Nc2ccccc2)nc(NCCc2cccnc2)n1.O=C(O)C(F)(F)F`, for which the Inhibition with Plasmodium falciparum [1] amounted to 84%; with Plasmodium falciparum [2], 4%; in the experiment on HepG2, 0%.

In the case of `CC(C)C1C(O)=C(c2ccc3ccccc3c2)C(=O)N1CC1CCCCC1` (stereo not given), the Inhibition with Plasmodium falciparum [1] is 84%; in the experiment on Plasmodium falciparum [2] it was 43%; with HepG2 it was 11%.

In the case of `CC(=O)Nc1nc(C(=O)Nc2ccc(-c3cccc(-c4nc5cccc(C)c5[nH]4)c3)cc2)cs1`, the Inhibition in the experiment on Plasmodium falciparum [1] is on record as 100%; in the experiment on Plasmodium falciparum [2], 73%; with HepG2 it was 100%.

Regarding `O=C(Nc1ccc(-c2cccc(-c3nc4ccccc4[nH]3)c2)cc1)Nc1ccsc1`, the Inhibition with Plasmodium falciparum [1] came out at 100%; with Plasmodium falciparum [2] it was 90%; in the experiment with HepG2, 56%.

Consider `CCNc1cc(C(=O)N[C@@H](Cc2ccccc2)[C@H](O)CNC(C)(C)Cc2ccccc2)cc(N2CCCC2=O)c1.O=CO`, for which the Inhibition with Plasmodium falciparum [1] was determined as 99%; with Plasmodium falciparum [2], 78%; in the experiment with HepG2 it was 1%.

Consider `CCOc1cc(C(=O)N[C@@H](Cc2ccccc2)[C@H](O)CNCc2cc(OC)cc(OC)c2)cc(N2CCCS2(=O)=O)c1.Cl`, for which the figures for the Inhibition in the experiment on Plasmodium falciparum [1], with Plasmodium falciparum [2] and in the experiment on HepG2 were 94%, 66% and 0%, respectively.

In general, Inhibition refers to the share of the control response that was lost under treatment. Higher therefore signals a strong effect.
